Test results published in PubChem BioAssay (NCI).
About 83,000 compounds went through this panel and 20% of them were active in at least one assay; those are over-represented in the sample as a whole.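 Plates (96-well) were seeded with cells, treated with compound at one concentration, and incubated for 48 hours before percent growth was determined.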 Values without a mark were called inactive. Active and inactive are the calls of the source. Rule for the calls: active = growth percent below 10; inactive = the rest.

Experiments:
Experiment in all cases: NCI-60 one-dose screen, 48 h (100 = growth as untreated, 0 = no growth, -100 = all killed)
Settings in all cases: 10 µM
SR leukemia = system: SR leukemia
RPMI-8226 leukemia = system: RPMI-8226 leukemia
OVCAR-8 ovarian = system: OVCAR-8 ovarian
OVCAR-5 ovarian = system: OVCAR-5 ovarian
OVCAR-4 ovarian = system: OVCAR-4 ovarian
SK-OV-3 ovarian = system: SK-OV-3 ovarian
IGROV1 ovarian = system: IGROV1 ovarian
OVCAR-3 ovarian = system: OVCAR-3 ovarian
HS 578T breast = system: HS 578T breast
NCI/ADR-RES ovarian = system: NCI/ADR-RES ovarian
T-47D breast = system: T-47D breast
MDA-MB-435 melanoma = system: MDA-MB-435 melanoma
SW-620 colon = system: SW-620 colon
MCF7 breast = system: MCF7 breast
HCT-116 colon = system: HCT-116 colon
HCC-2998 colon = system: HCC-2998 colon
KM12 colon = system: KM12 colon
BT-549 breast = system: BT-549 breast

With CCN(CC)CCOc1cccc2c1C(=O)c1cccc(OCCN(CC)CC)c1C2=O the growth (SR leukemia) was 10.3%, the growth (RPMI-8226 leukemia) was 11% and the growth (OVCAR-8 ovarian) was 25.7%. For the same compound, the growth (OVCAR-5 ovarian) was 55.5%, the growth (OVCAR-4 ovarian) was 45.9% and the growth (SK-OV-3 ovarian) was 33.8%. The growth (IGROV1 ovarian) was 33.9%, the growth (OVCAR-3 ovarian) was 47% and the growth (HS 578T breast) was 78.9%. It also gave a growth (NCI/ADR-RES ovarian) of 86.5%, a growth (T-47D breast) of 92.2% and a growth (MDA-MB-435 melanoma) of 32.5%. The growth (SW-620 colon) was 20.8%, the growth (MCF7 breast) was 9.16% (active) and the growth (HCT-116 colon) was 7.44% (active). For the same compound, the growth (HCC-2998 colon) was 54.7% and the growth (KM12 colon) was 33.9%.

NC(=O)c1cccc(-n2ccc3cc(NC(=O)Nc4ccc(Cl)c(C(F)(F)F)c4)ccc32)n1 was tested, and the growth (SR leukemia) was 91.1%, the growth (RPMI-8226 leukemia) was 70.5% and the growth (OVCAR-8 ovarian) was 72.1%. For the same compound, the growth (OVCAR-5 ovarian) was 93.1%, the growth (OVCAR-4 ovarian) was 77.6% and the growth (SK-OV-3 ovarian) was 94.8%. It also gave a growth (IGROV1 ovarian) of 74.5%, a growth (OVCAR-3 ovarian) of 94.7% and a growth (HS 578T breast) of 46.5%. It also gave a growth (NCI/ADR-RES ovarian) of 82%, a growth (T-47D breast) of 68.5% and a growth (BT-549 breast) of 69.8%. It also gave a growth (MDA-MB-435 melanoma) of 74.9%, a growth (SW-620 colon) of 111% and a growth (MCF7 breast) of 43.8%. It also gave a growth (HCT-116 colon) of 67%, a growth (HCC-2998 colon) of 96.3% and a growth (KM12 colon) of 64.4%.

With O=C1/C=C/[C@@H](O)[C@@H]2C[C@@H](O)C[C@H]2/C=C/CCC[C@H](CCc2ccc(C(F)(F)F)cc2)O1 the growth (SR leukemia) was 1.16% (active), the growth (RPMI-8226 leukemia) was -8.16% (active) and the growth (OVCAR-8 ovarian) was 2.31% (active). The growth (OVCAR-5 ovarian) was 13.6%, the growth (OVCAR-4 ovarian) was 9.39% (active) and the growth (SK-OV-3 ovarian) was 12.5%. The growth (IGROV1 ovarian) was 5.99% (active), the growth (OVCAR-3 ovarian) was -10.4% (active) and the growth (HS 578T breast) was 27.8%. The growth (NCI/ADR-RES ovarian) was 3.21% (active), the growth (T-47D breast) was -32.2% (active) and the growth (BT-549 breast) was 4.5% (active). The growth (MDA-MB-435 melanoma) was 7.3% (active), the growth (SW-620 colon) was -1.3% (active) and the growth (MCF7 breast) was -17.5% (active). The growth (HCT-116 colon) was -45.8% (active), the growth (HCC-2998 colon) was -11.5% (active) and the growth (KM12 colon) was -6.74% (active).

With COc1ccc(/C=C/C(=O)C(=O)/C=C/c2ccc(OC)c(OC)c2)cc1OC the growth (SR leukemia) was 4.78% (active), the growth (RPMI-8226 leukemia) was 3.5% (active) and the growth (OVCAR-8 ovarian) was 19.5%. For the same compound, the growth (OVCAR-5 ovarian) was 60.5%, the growth (OVCAR-4 ovarian) was 61.9% and the growth (SK-OV-3 ovarian) was 97.8%. For the same compound, the growth (IGROV1 ovarian) was 10.1%, the growth (OVCAR-3 ovarian) was 3.9% (active) and the growth (HS 578T breast) was 31.5%. The growth (NCI/ADR-RES ovarian) was 71.7%, the growth (T-47D breast) was 35.8% and the growth (BT-549 breast) was 14.8%. For the same compound, the growth (MDA-MB-435 melanoma) was 12.2%, the growth (SW-620 colon) was 4.43% (active) and the growth (MCF7 breast) was 4.02% (active). The growth (HCT-116 colon) was -74.8% (active), the growth (HCC-2998 colon) was 21.9% and the growth (KM12 colon) was -4.31% (active).

CSc1nc2c(c(=O)n1C)CN(Cc1ccccc1)C(=O)CN2 was tested, and the growth (SR leukemia) was -9.52% (active), the growth (RPMI-8226 leukemia) was 109% and the growth (OVCAR-8 ovarian) was 106%. It also gave a growth (OVCAR-5 ovarian) of 94.4%, a growth (OVCAR-4 ovarian) of 91% and a growth (SK-OV-3 ovarian) of 99%. It also gave a growth (IGROV1 ovarian) of 97.6%, a growth (OVCAR-3 ovarian) of 98.6% and a growth (HS 578T breast) of 101%. The growth (NCI/ADR-RES ovarian) was 85.5%, the growth (T-47D breast) was 95% and the growth (MDA-MB-435 melanoma) was 60%. For the same compound, the growth (SW-620 colon) was 95.7%, the growth (MCF7 breast) was 89.6% and the growth (HCT-116 colon) was 92.6%. The growth (HCC-2998 colon) was 85.4% and the growth (KM12 colon) was 85.7%.

CCOC(=O)C1=CSC2=NC3=C(CCC/C3=C\c3cc(OC)c(OC)c(OC)c3)C(c3cc(OC)c(OC)c(OC)c3)N12 (stereo not given) was tested, and the growth (SR leukemia) was 31.2%, the growth (RPMI-8226 leukemia) was 22.4% and the growth (OVCAR-8 ovarian) was 13.5%. It also gave a growth (OVCAR-5 ovarian) of 75.7%, a growth (OVCAR-4 ovarian) of 72.3% and a growth (SK-OV-3 ovarian) of 102%. It also gave a growth (IGROV1 ovarian) of 89.7%, a growth (OVCAR-3 ovarian) of 57.1% and a growth (HS 578T breast) of 46.8%. The growth (NCI/ADR-RES ovarian) was 3.63% (active), the growth (T-47D breast) was 88.9% and the growth (MDA-MB-435 melanoma) was 21%. For the same compound, the growth (SW-620 colon) was 44.9%, the growth (MCF7 breast) was 29.9% and the growth (HCT-116 colon) was 19.2%. For the same compound, the growth (HCC-2998 colon) was 75.1% and the growth (KM12 colon) was -21.8% (active).

In the case of NNC(=O)Oc1c(Cl)cc(Cl)cc1[N+](=O)[O-], the growth (SR leukemia) is reported as 87.5%, the growth (RPMI-8226 leukemia) is reported as 105% and the growth (OVCAR-8 ovarian) is reported as 109%. The growth (OVCAR-5 ovarian) was 104%, the growth (OVCAR-4 ovarian) was 113% and the growth (SK-OV-3 ovarian) was 102%. For the same compound, the growth (IGROV1 ovarian) was 101%, the growth (OVCAR-3 ovarian) was 107% and the growth (HS 578T breast) was 104%. For the same compound, the growth (NCI/ADR-RES ovarian) was 101%, the growth (T-47D breast) was 98.5% and the growth (MDA-MB-435 melanoma) was 107%. The growth (SW-620 colon) was 105%, the growth (MCF7 breast) was 87.9% and the growth (HCT-116 colon) was 102%. It also gave a growth (HCC-2998 colon) of 103% and a growth (KM12 colon) of 106%.

In the case of CS(=O)(=O)c1nccc(-c2c(-c3cccc(OCCN4CCOCC4)c3)nc3sccn23)n1, the growth (SR leukemia) is reported as 78.3%, the growth (RPMI-8226 leukemia) is reported as 47.8% and the growth (OVCAR-8 ovarian) is reported as 92.1%. The growth (OVCAR-5 ovarian) was 96.6%, the growth (OVCAR-4 ovarian) was 76.8% and the growth (SK-OV-3 ovarian) was 84.9%. For the same compound, the growth (IGROV1 ovarian) was 80.2%, the growth (OVCAR-3 ovarian) was 94.8% and the growth (HS 578T breast) was 88.7%. The growth (NCI/ADR-RES ovarian) was 93.3%, the growth (T-47D breast) was 81% and the growth (BT-549 breast) was 108%. For the same compound, the growth (MDA-MB-435 melanoma) was 98.4%, the growth (SW-620 colon) was 97.7% and the growth (MCF7 breast) was 69.3%. The growth (HCT-116 colon) was 78.4%, the growth (HCC-2998 colon) was 101% and the growth (KM12 colon) was 96.6%.
